Compound activity as filed in PubChem.
FBPA Giardia inh: blocks Giardia fructose-bisphosphate aldolase activity | Potency, µM (doses to about 59.6 µM), inactives show top-dose activity, negative = inhibition, hits mostly inhibitors | A8B2U2 | 290,000 tested, 0.71% active | purified Giardia FBPA | AID 2451; note: potency is the fitted concentration of half-maximal effect; nearly all actives have a fitted effect of over 55% in size
Target sequence (A8B2U2 whole entry, looked up): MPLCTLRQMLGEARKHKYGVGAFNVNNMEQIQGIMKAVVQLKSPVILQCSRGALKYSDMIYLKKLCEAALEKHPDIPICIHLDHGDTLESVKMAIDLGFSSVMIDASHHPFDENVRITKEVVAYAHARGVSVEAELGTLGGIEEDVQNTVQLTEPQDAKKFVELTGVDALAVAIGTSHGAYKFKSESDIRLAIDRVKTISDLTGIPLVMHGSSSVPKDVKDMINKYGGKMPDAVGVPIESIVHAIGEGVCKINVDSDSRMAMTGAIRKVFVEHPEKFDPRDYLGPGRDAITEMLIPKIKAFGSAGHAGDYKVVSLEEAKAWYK
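40 nM FBPA preincubated 10 min at RT with compound (up to 57.5 uM final), then substrate plus GAPDH/TPI/NAD/arsenate coupling and diaphorase/resazurin added. Fluorescence read after 20 min at RT, 525/598 nm.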
Pf growth 48h: P. falciparum growth inhibition at 48 hours (one generation); P. falciparum luciferase growth in erythrocytes, 48 h; Potency, µM (titrated, usually from 28.7 µM), without a hit: at the highest dose activity change, negative = inhibition, most hits filed as inhibitors; 310,000 tested, 5.9% active; note: potency is the fitted concentration of half-maximal effect
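In quantitative HTS format, infected erythrocytes bearing luciferase-reporter parasites were treated for a single generation at 37 C. Luminescence after adding detection reagent served as the growth measure.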
HCMV inh: human cytomegalovirus inhibition | HFF cells, HCMV-luciferase reporter, 72 h; hits give low values | activity change, negative = inhibition, % at 57.5 µM | 410,000 tested, 4.5% active; in the data active = activity change below about -60%; inconclusive = no clear call, values can overlap the other calls; inactive = above about -39%
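Steps: HFFs plated, 16 h 37C; compounds added; HCMV-luciferase added to MOI 1 PFU/cell; 72 h 37C; OneGlo reagent, 5 min room temperature; luminescence read, normalized to controls.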
Sm TGR inh: inhibitors of Schistosoma mansoni thioredoxin glutathione reductase; AID 485364; purified TGR, DTNB reduction, TNB absorbance 405 nm; 360,000 tested, 3% active; Q962Y6; Potency, µM (doses to about 114 µM), without a hit: top-dose activity change, negative = inhibition, actives largely listed as inhibitors; note: potency is the fitted concentration of half-maximal effect; nearly all actives have a fitted effect of over 60% in size
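Kinetic colorimetric format: TGR-catalysed, NADPH-driven DTNB reduction monitored via TNB absorbance. Enzyme dispensed at 20 nM; compound exposure 15 min at room temperature before reaction start.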
Pf growth 96h: P. falciparum growth inhibition at 96 hours. 320,000 tested, 6.9% active. P. falciparum luciferase reporter growth, 96 h. Potency, µM (highest dose often 28.7 µM), without a hit: top-dose activity change, negative = inhibition, hits mostly inhibitors; note: potency is the fitted concentration of half-maximal effect
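P. falciparum expressing integrated firefly luciferase, in erythrocytes at 2% hematocrit, 0.05% parasitemia, incubated with compounds 96 h at 37 C, 5% CO2. Growth inhibition read as loss of luminescence; two-generation exposure targets delayed-death apicoplast inhibitors.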
* marks the source's active call; other numbers are inactive results; i = inactive; ? = inconclusive; . = no result given; [ ] = another dose, or the depositor's remark. In the library only some 14% were active in any assay of this set; here they are far more common. Unless noted, calls come from the whole dose curve; as a rule, active = well fitted curve in the direction sought with a large enough effect; inconclusive = small, poorly fitted or top-dose-only effect, or another doubt; inactive = no such curve, though single readings can be large; an effect the other way counts as inactive or inconclusive. % is set by controls: 0 for no effect and ±100 for the full control effect.

SMILES | FBPA Giardia inh | Pf growth 48h | HCMV inh | Sm TGR inh | Pf growth 96h
CCc1ccc(C(=O)NNc2ccccc2F)cc1 | 2% | 86% | ? | -6% | 69%
O=C(c1ccco1)N1CCN(C(=O)c2ccco2)CC1 | . | . | 15 | . | .
COc1ccc(/C=N/OCC(=O)N2CC3(C)CC2CC(C)(C)C3)cc1OC (stereo unspecified) | -2% | ? | ? | -2% | ?
O=C(C[n+]1cccc(NC(=O)c2ccccc2)c1)c1cccc([N+](=O)[O-])c1 | -3% | ? | -32 | -6% | ?
CC(/C=N/NC(=O)c1ccncc1)=C\c1ccc(C(C)C)cc1 | 6% | 4.7µM* | 34 | -1% | 5.2µM*
C/C(O)=C(/N=O)C(=O)Nc1ccccc1 | 1% | 1% | 0 | 0% | 12µM*
O=C(CCCn1c(=O)c2cccn2c2ccccc21)Nc1cccc(Cl)c1 | . | . | -70* | -9% | .
Cc1c(CC(=O)NCc2ccccc2Cl)c(=O)oc2cc(O)ccc12 | . | . | 5 | -2% | .
CCC(C)(C)n1nnnc1C(c1cc2cc(C)cc(C)c2[nH]c1=O)N1CCCC1 (stereo unspecified) | -15% | 5.9µM* | -5 | 22µM* | ?
Clc1ccc(CSc2snnc2-c2ccccc2)cc1 | 0% | 13µM* | -35 | -1% | ?
O=C(NC(=S)N1CCN(c2ccc(C(F)(F)F)cc2[N+](=O)[O-])CC1)c1cccs1 | 23% | -6% | -23 | 1% | 4.1µM*
CCOC(=O)C1=NNC(C(=O)c2ccc(Cl)cc2)C1c1ccccc1 (stereo unspecified) | 1% | 3% | -20 | -7% | 0%
CC1CN=C(c2ccc(Cl)cc2)c2c3ccc(C(F)(F)F)cc3[n+]([O-])n21 (stereo unspecified) | . | . | 5 | . | .
O=C(CSc1nnc(COc2ccc(Cl)cc2)o1)Nc1ccccc1 | . | . | -4 | -27% | .
O=C(NCc1nc(-c2ccc(C(F)(F)F)cc2)no1)Nc1cc(Cl)cc(Cl)c1 | -7% | ? | -96* | 11% | ?
CC(=O)NCC(c1cccs1)S(=O)(=O)c1ccc(F)cc1 (stereo unspecified) | . | 3% | 10 | -6% | ?
OC(CCN1CCOCC1)c1ccccc1 (stereo unspecified) | -4% | 75% | -12 | 5% | 121%
OCCOCCNc1ncnc2c1cnn2-c1ccc(Cl)cc1 | -12% | 3.3µM* | 118 | 3% | .
O=S1(=O)CCN(C2CCCC2)CC1 | . | . | 1 | . | .
O=C1COc2ccc(C(=O)COC(=O)c3ncc(Cl)c(Cl)c3Cl)cc2N1 | . | 44% | 5 | 50µM* | 55%
COc1cc(/C=C/c2ccc3cccc(OC)c3n2)c(OC(C)=O)c([N+](=O)[O-])c1 | -4% | . | -84* | -2% | ?
O=C(C1CC1)N(CCN(C(=O)C1CC1)c1ccccc1)c1ccccc1 | . | 0.0026µM* | -15 | 1% | -6%
CCOC(=O)c1c(-c2cccs2)csc1NC(=O)CNCCN1CCOCC1 | 23% | ? | . | -16% | 12µM*
CCC(NS(=O)(=O)c1ccc(OC)cc1)C(=O)NCCc1ccccc1 (stereo unspecified) | 6% | ? | -36 | 9% | ?
O=C(COC(=O)CCc1c[nH]c(=O)[nH]1)Nc1ccccc1 | ? | ? | 20 | 40µM* | -4%
SMILES | FBPA Giardia inh | Pf growth 48h | HCMV inh | Sm TGR inh | Pf growth 96h
O=C(CSc1ccc(-c2ccco2)nn1)NCc1ccccc1 | 1% | -12% | 19 | 35µM* | ?
CCc1ccc(CNC(=O)CCC(=O)N2Cc3cccc(OC)c3Oc3ncccc32)cc1 | 0% | ? | -34 | 0% | -22%
Cc1ccc(-n2nc3c(N4CCC(C(=O)NC(C)c5ccccc5)CC4)nnc(C)c3c2C)cc1 (stereo unspecified) | . | . | ? | 4% | .
CC1(C)Cc2c(c(N3CCOCC3)nc3sc4c(NCCN)ncnc4c23)CO1 | . | . | 0 | . | .
Cc1nnc(SCc2cc(=O)c3ccccc3[nH]2)s1 | . | . | 11 | -8% | .
CCOC(=O)c1c(NC(=S)N2CCCCC2)sc2c1CCN(C(=O)OCC)C2 | -8% | ? | -98* | -17% | ?
CCOC(=O)CCN(C(=O)Nc1ccccc1)C1CCCCC1 | . | . | -22 | . | .
Cc1cccc(NC(=O)CSCC(=O)N(C)Cc2c(F)cccc2Cl)c1 | . | ? | -12 | 0% | 13µM*
CC(C)(C)C(=O)Nc1ccc(C(=O)NNC(=O)c2ccccc2)cc1 | 5% | 46% | -14 | -4% | 13µM*
Cc1cc(Nc2cccc([N+](=O)[O-])c2)c2ccccc2n1 | 0% | ? | -5 | . | -24%
Cc1n[nH]c(=O)c2c(NC(=O)CSc3nc4ccccc4c(=O)n3CCCO)oc(C)c12 | . | 26% | -87* | 0% | 31%
CN(C)CCCNC(=O)c1ccc(/C=N/O)nc1 | 2% | -24% | -26 | 0% | i
CCOc1ccc(CCNC(=O)c2cccc(S(=O)(=O)N3CC(C)OC(C)C3)c2)cc1OCC (stereo unspecified) | . | 9.3µM* | -31 | -2% | 10µM*
COc1ccccc1/C=C/c1nc2ccccc2c(=O)o1 | . | . | 22 | . | .
COc1cccc(Oc2c(C)oc3c(CN4CCCCC4)c(O)ccc3c2=O)c1 | 1% | -24% | -19 | 1% | -24%
CCN(CC)CCOC(=O)c1ccc(NC(=O)CCCN2C(=O)S/C(=C/c3ccc(OC)cc3)C2=S)cc1 | 10% | 2.6µM* | . | 0% | -9%
NC(=O)CSc1ncc2c(n1)-c1ccccc1N(Cc1ccc(F)cc1)S2(=O)=O | . | . | -3 | -2% | .
Cc1cc(C)c(NC(=O)Cn2nnc(-c3ccccc3)n2)c(C)c1 | . | . | -9 | -3% | .
Cc1c[n+](CC(=O)c2ccccc2)cs1 | 3% | -3% | -4 | -11% | -7%
CNc1nc(C(=O)O)nc(N2CCOCC2)n1 | -25% | 23% | -105* | 11% | ?
O=C(Nc1ccc(Cl)cc1)c1cc2c(cc1O)[nH]c1ccccc12 | -10% | 10µM* | -81* | -8% | ?
C[C@@H]1CCCCO[C@@H](CN(C)Cc2ccc(C(=O)O)cc2)[C@@H](C)CN([C@H](C)CO)C(=O)c2cc(NS(C)(=O)=O)ccc2O1 | . | . | 5 | . | .
CCN(CC)S(=O)(=O)c1ccc2c(c1)N(CC(=O)Nc1cccc(C#N)c1)C(=O)CO2 | . | . | -11 | 5% | .
COc1ccc(NC(=S)NCCc2c(C)[nH]c3ccc(OC)cc23)cc1 | 0% | ? | -69* | -1% | -1%
COc1nnc(-c2ccc(C)c(S(=O)(=O)NCC3CCCO3)c2)c2ccccc12 (stereo unspecified) | . | ? | 3 | -11% | -5%
